Results from PubChem BioAssay (NCI).
Compounds without any hit were thinned out: in the full panel of roughly 83,000, 20% have a hit.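 Assay: single dose, 48 h. Readout: percent growth (0 = no net growth; negative = cell death). Active: <10.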 A number with no mark means an inactive call. Calls of active or inactive are those of the source.

System: MDA-MB-468 breast
Test: NCI-60 one-dose screen, 48 h (100 = growth as untreated, 0 = no growth, -100 = all killed)
Conditions: 10 µM unless noted

SMILES	growth
CC(C)Sc1nc(Cl)c(C#N)c(-c2ccc(F)cc2)n1	98.9%
Nc1nc(-c2cccc(Br)c2)cc(-c2cc3ccccc3oc2=O)n1	91.8%
COc1cc(C(=O)C[n+]2ccccc2)ccc1OC(C)=O	101%
COc1cccc(CC(C)=C(c2ccc(OCCN3CCCCC3)cc2)c2ccc(OCCN3CCCCC3)cc2)c1	-82.8% (active)
O=C(Nc1ccc(Br)cc1F)c1cc(I)ccc1O	-1.19% (active)
CCCCCCCCCCCCNC(=O)[C@H]1CSC(c2ccc(OC)c(F)c2)N1 (stereo not given in full)	-81.4% (active)
Cn1c(=O)c2c(-c3ccccc3F)n(-c3ccc4c(c3)OCO4)cc2n(C)c1=O	83.2%
Cc1ccc(N=C2CSc3nnc(-c4csc5c4CCCC5)n3N2)cc1	17%
Clc1ccc2c(NCCCCNc3nc(N4CCOCC4)nc4ccccc34)ccnc2c1	24.9%
CC(O)/C=C/C=C/C(O)CC/C=C/C(=O)NCC(C)(C)O (stereo not given)	102%
C[C@@H](Oc1cc(C(=O)Nc2ccc(C(=O)N3CCN(C)CC3)cc2)nnc1N)c1c(Cl)ccc(F)c1Cl	62.3%
O=C(/C=C(/C=C/c1cccc2[nH]ccc12)OB(F)F)/C=C/c1cccc2[nH]ccc12	-57% (active)
CCN1CCN(Cc2ccc(NC(=O)c3nc4ccc5[nH]ncc5c4c4c3CCCC4)cc2C(F)(F)F)CC1	-51.9% (active)
C/C(Cc1ccc(Cl)cc1)=C(/c1ccc(Cl)cc1)c1ccc(OCCN(C)C)cc1	17.2%
Cc1ccc2nc(Cl)c(Cn3nnnc3SCc3ccccc3)cc2c1	90.4%
COC(=O)c1ccc(Cn2cnc3c(N)ncnc32)cc1	106%
Oc1c(CN2CCC(N3CCCCC3)CC2)cc(Cc2cc(CN3CCC(N4CCCCC4)CC3)c(O)c3ncccc23)c2cccnc12	-39.2% (active)
CSc1nc2c(c(=O)n1C)N=C1c3ccccc3C(=O)C1C(c1ccccc1)N2 (stereo not given)	54.8%
N=c1c2c(-c3ccccc3)c(-c3ccccc3)n(Cc3ccccc3)c2ncn1CCCO	-0.433% (active)
COc1cc(C2C(C#N)=C(N)OC3=C2C(=O)c2ccccc2C3=O)cc(OC)c1OC (stereo not given)	42.4%

SMILES	growth
C=COCCCCCCCCCCCCCCCCCC	103%
O=C(OCc1ccc2c(Br)cc(Br)c(O)c2n1)c1cc2ccccc2[nH]1	-73.2% (active)
CC(=O)CCS(=O)c1ccccc1 (stereo not given)	104%
CCCCC/C=N/Nc1nc(C)cc(=O)[nH]1	105%
N#Cc1ccc(NC(=O)c2sc3nc4c(cc3c2N)C(=O)CCC4)cc1	97.6%
CCOc1cccc2c(NC(C)CCCN(CC)CC)c(C)cnc12 (stereo not given)	92.9%
COc1cc2cc(Oc3ccc(NC(=O)Nc4ccc(F)c(C(F)(F)F)c4)cc3)c(C)nc2cc1OCCN(C)C	93.4%
COc1ccc(OC)c(-c2cc(-c3ccc(Cl)cc3)c3c(N)c(C(=O)c4ccc(Cl)cc4)sc3n2)c1	117%
O=C(NCc1ccc2c(c1)OCO2)NCC1CCCC(CNC(=O)NCc2ccc3c(c2)OCO3)C1 (stereo not given)	104%
CN1CCN(C(=O)[C@]23CCC(C)(C)C[C@H]2C2=CC[C@@H]4[C@@]5(C)C/C(=C/c6cccnc6)C(=O)C(C)(C)[C@@H]5CC[C@@]4(C)[C@]2(C)CC3)CC1	34.3%
N=C(N)c1ccc(-c2ccc(-c3ccc4ccccc4c3)s2)s1	-16.3% (active)
Cn1c(=O)c2[nH]c(Cc3ccc4c(c3)OCO4)nc2n(C)c1=O	106%
c1cc2ccc3cc2cc1CNCCOCCNCc1ccc2ccc(cc2c1)CNCCOCCNC3	-68% (active)
Cc1nc(C)c(C)nc1C	106%
COc1ccc(SC2c3ccc(O)cc3Oc3nc(N)c(C#N)c(N)c32)cc1 (stereo not given)	89.6%
CNc1ccc(Nc2ccc(S(=O)(=O)O)cc2)c2c1C(=O)c1ccccc1C2=O	98.6%
O=C(Nc1ccccc1)Nc1nc2ccc([N+](=O)[O-])cc2[nH]1	22.1%
c1ccc(C(c2nc3ncncc3[nH]2)N2CSc3nc4ncncc4n3C2)cc1 (stereo not given)	7.36% (active)
COc1ccc(C2=C(Nc3ccc(C(=O)Nc4ccccc4)cc3)C(=O)N(C)C2=O)cc1	88.1%
N=C(N)c1ccc(-c2ccc(-c3ccc(Cl)cc3Cl)o2)nc1	-33.8% (active)
